The source made the active and inactive calls.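 Rule for the calls: active = compounds killing one labelled cell type while sparing the other, by normalised counts and ratio limits, not self-fluorescent; inactive = the rest.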

This assay can be described thus: EMT-state selective cytotoxicity in co-culture – imaging, PC-3E GFP, TEM4-18 mCherry, primary screen (AID 1345086).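 For all read-outs here: cells exposed to compound for 72 h before imaging.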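 For red/green cell ratio (normalised): normalised mesenchymal count divided by normalised epithelial count so high means epithelial killing.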 The note with it: PC-3E GFP / TEM4-18 mCherry co-culture, imaging cell counts, at 1 µM; for red/green cell ratio (normalised): actives lie on both sides, counts scaled to control wells, 1 = unselective.
Setting [1] is: measured here: epithelial PC-3E GFP cell survival.
The mark [2] stands for this setting: measured here: mesenchymal TEM4-18 mCherry cell survival.

In the case of `O=C(O)c1ccc(-c2ccccc2)cc1`, the red/green cell ratio (normalised) is 0.96 (inactive). In addition, the normalised cell number under setting [1] was 1.01. For the same molecule, under setting [2], the normalised cell number came to 0.97.
As for `CO/N=C(/C(=O)NC1C(=O)N2C(C(=O)O)=C(C[N+]3(C)CCCC3)CSC12)c1csc(N)n1` (stereo not given), the red/green cell ratio (normalised) is 1.01 (inactive). Under setting [1], this molecule showed a normalised cell number of 1.21. This molecule gave a normalised cell number under setting [2] of 1.22.
In the same order, the values of `C[C@H]1[C@H](OC(=O)CCC(=O)O)O[C@@H]2O[C@]3(C)CC[C@H]4[C@H](C)CC[C@@H]1[C@@]24OO3` are 0.81 (inactive), 0.68 and 0.55.
Consider `C[C@H]1C[C@H]2C(=O)O[C@H]([C@@H](C)CCCC[C@@H](C)O)C[C@@H](O)[C@H](C)C(=O)NC(Cc3ccccc3)C(=O)N2C1` (stereo not given in full), for which the red/green cell ratio (normalised) is 0.93 (inactive). Moreover, the normalised cell number under setting [1] was 1.14. In addition, the normalised cell number under setting [2] came out at 1.05.
Regarding `C=C1OC(=O)C23C(O)C(=O)CC(OC12)C3C` (stereo not given), the red/green cell ratio (normalised) is 0.89 (inactive). Under setting [1], the normalised cell number amounted to 1.19. Moreover, the normalised cell number under setting [2] was found to be 1.06.
Consider `C/C=C/[C@@H]1C=C[C@@H]2C[C@H](C)CC[C@H]2[C@]1(C)/C(O)=C1\C(=O)[C@H](CO)N(C)C1=O`, for which the red/green cell ratio (normalised) is 1.03 (inactive). For the same molecule, under setting [1], the normalised cell number is 0.99. Also, the normalised cell number under setting [2] is 1.01.
`C[C@@H]1Cc2cccc(O)c2C(=O)O1`: the red/green cell ratio (normalised) was 1.03 (inactive). Further, under setting [1], the normalised cell number stood at 0.83. The same molecule displayed a normalised cell number under setting [2] of 0.85.
Regarding `NC(=O)C[C@H](NC(=O)OCc1ccccc1)C(=O)O`, the red/green cell ratio (normalised) is 1.25 (inactive). The molecule also yielded a normalised cell number under setting [1] of 0.87. Also, under setting [2], the normalised cell number turned out to be 1.08.
In the same order, the values of `CC(=O)OCC1O[C@H]2OC(=O)NC2[C@@H](OC(C)=O)C1OC(C)=O` (stereo not given in full) are 0.82 (inactive), 1.33 and 1.08.
Taken in the same sequence, the figures for `O=C1OCC[C@H]1Oc1ccc(Oc2cnc3ccc(Cl)cc3n2)cc1` were 1.01 (inactive), 1.08 and 1.09.
On to `CC(C)(c1ccc(O)cc1)c1ccc(O)cc1`, for which the red/green cell ratio (normalised) is 0.93 (inactive). For the same molecule, under setting [1], the normalised cell number came out at 1.17. Under setting [2], this molecule showed a normalised cell number of 1.09.
In the same order, the values of `CC1CCC2(OC1)OC1CC3C4CCC5C[C@@H](O)CCC5(C)C4=CCC3(C)C1[C@@H]2C` (stereo not given in full) are 0.87 (inactive), 1.08 and 0.94.
As to `CC1(C)CC2C1CCC1(CBr)CCC3C(CC(=O)O)C(=O)OC32C1` (stereo not given), the red/green cell ratio (normalised) was 0.9 (inactive). Moreover, under setting [1], the normalised cell number is 1.14. This molecule also showed a normalised cell number under setting [2] of 1.02.
For the molecule `CC(C)=C1CC[C@]2(C)[C@@H](O)CC[C@H]3[C@](C)(Cc4c[nH]c5ccccc45)[C@@H](C)CC[C@]132`, the red/green cell ratio (normalised) was 0.86 (inactive). For the same molecule, the normalised cell number under setting [1] stood at 1.09. This molecule had a normalised cell number under setting [2] of 0.94.
For the molecule `C/C1=C\[C@H](C)C[C@H](C)[C@@H](C)OC(=O)[C@H](Cc2ccccc2)NC(=O)[C@@H](C)C(=O)C(C)C1O` (stereo not given in full), the red/green cell ratio (normalised) was 0.99 (inactive). The normalised cell number under setting [1] was 1.08. The molecule further had a normalised cell number under setting [2] of 1.06.
In the same order, the values of `CCC[C@@H]1Cc2cc3c(-c4c(O)cc(O)c5c(O)c6c(cc45)C[C@@H](CCC)OC6=O)c(O)cc(O)c3c(O)c2C(=O)O1` are 0.85 (inactive), 1.2 and 1.02.
`C#C[C@]1(O)CCC2C3CCC4=CC(=O)CC[C@@H]4C3CCC21CC` (stereo not given in full): the red/green cell ratio (normalised) is 1.14 (inactive). Also, the normalised cell number under setting [1] was 1.07. This molecule also registered a normalised cell number under setting [2] of 1.21.
Taken in the same sequence, the figures for `O=C(Nc1ccccc1)Nc1ccc(CO)cc1` were 0.81 (inactive), 1.24 and 1.01.
With `CC(=O)C1=C(O)C=C2Oc3c(C(N)=O)c(O)cc(O)c3[C@@]2(C)C1=O`, the red/green cell ratio (normalised) is 1.13 (inactive). Also, the normalised cell number under setting [1] amounted to 0.92. The same molecule registered a normalised cell number under setting [2] of 1.04.
Take `C=CCOC(=O)N1C(=O)O[C@H]2C(OC(C)=O)C(COC(C)=O)O[C@H](Sc3ccc(C)cc3)[C@H]21` (stereo not given in full): the red/green cell ratio (normalised) was 0.89 (inactive). Besides, the normalised cell number under setting [1] worked out at 1.08. Also, the normalised cell number under setting [2] worked out at 0.97.
As for `O=C(Cc1ccccc1)NCC1O[C@@H](OC2C(NC(=O)Cc3ccccc3)C[C@@H](NC(=O)Cc3ccccc3)[C@H](OC3OC(COS(=O)(=O)O)[C@@H](OS(=O)(=O)O)[C@H](NC(=O)Cc4ccccc4)[C@H]3OS(=O)(=O)O)[C@H]2OS(=O)(=O)O)[C@H](OS(=O)(=O)O)[C@@H](OS(=O)(=O)O)C1OS(=O)(=O)O` (stereo not given in full), the red/green cell ratio (normalised) was 1.14 (inactive). For the same molecule, the normalised cell number under setting [1] is 0.9. This molecule registered a normalised cell number under setting [2] of 1.03.
In the case of `O=C1C[C@@H](O)[C@]23Oc4ccc(O)c5c4[C@](Oc4cccc1c42)(O3)C1O[C@@H]1[C@H]5O` (stereo not given in full), the red/green cell ratio (normalised) is 0.97 (inactive). Further, the normalised cell number under setting [1] was found to be 1.1. Also, under setting [2], the normalised cell number is 1.07.
For `COC(=O)C[C@@H]1C2(C)C(=O)[C@@H](CC3C2CC[C@]2(C)C3CC(=O)O[C@H]2c2ccoc2)[C@H](OC(C)=O)C1(C)C` (stereo not given in full), the red/green cell ratio (normalised) was 0.92 (inactive). This molecule returned a normalised cell number under setting [1] of 1.04. Also, the normalised cell number under setting [2] amounted to 0.95.
In the same order, the values of `Cc1ccc([C@H](C)CC(=O)N2C(=S)O[C@H]3Cc4ccccc4[C@H]32)cc1` are 0.95 (inactive), 1.05 and 1.
On to `CC1(C)S[C@@H]2[C@H](NC(=O)C(N)c3ccc(O)cc3)C(=O)N2[C@H]1C(=O)O` (stereo not given in full), for which the red/green cell ratio (normalised) was 0.84 (inactive). In addition, the normalised cell number under setting [1] came to 1.22. This molecule also yielded a normalised cell number under setting [2] of 1.02.
With `C[C@]12CCC3c4ccc(O)cc4C[C@@H](CCCCCCCCCS(=O)CCCC(F)(F)C(F)(F)F)C3C1CC[C@@H]2O` (stereo not given in full), the red/green cell ratio (normalised) was 1.23 (inactive). For the same molecule, the normalised cell number under setting [1] was determined as 0.99. Besides, the normalised cell number under setting [2] was determined as 1.21.
As for `CC12CCC3C(CC3(C)C)C3(C1)OC(=O)CC(C(=O)O)C3CC2` (stereo not given), the red/green cell ratio (normalised) is 0.86 (inactive). The molecule also displayed a normalised cell number under setting [1] of 1.03. The normalised cell number under setting [2] was determined as 0.88.
For `CC(CC(=O)N1CCOC1=O)N1C(=S)OC[C@@H]1c1ccccc1` (stereo not given in full), the red/green cell ratio (normalised) is 1.05 (inactive). The same molecule showed a normalised cell number under setting [1] of 0.85. Under setting [2], the normalised cell number stood at 0.89.
On to `COc1ccc2oc(-c3ccccc3OC)cc(=O)c2c1`, for which the red/green cell ratio (normalised) is 0.85 (inactive). This molecule had a normalised cell number under setting [1] of 1.16. Besides, under setting [2], the normalised cell number was 0.98.
On to `CC(CCC(=O)O)[C@H]1CCC2C3C(C[C@H](O)[C@@]21C)[C@@]1(C)CC[C@@H](O)C[C@H]1C[C@H]3O` (stereo not given in full), for which the red/green cell ratio (normalised) is 0.97 (inactive). Besides, the normalised cell number under setting [1] was 1.01. For the same molecule, under setting [2], the normalised cell number stood at 0.98.

The values above are taken from PubChem BioAssay.
